Results published in PubChem BioAssay (NCATS).
Inconclusive results are not listed. Values without a mark were called inactive. Active and inactive are the calls of the source. Calls come from the whole dose curve; as a rule, active = well fitted cell-killing curve with a large enough effect; inconclusive = small, poorly fitted or top-dose-only effect; inactive = no such curve, though single readings can be large or run the other way.

Test: qHTS of pediatric cancer cell lines to identify multiple opportunities for drug repurposing: Primary screen for Saos-2 cells (AID 1347097); note: nearly all actives have a fitted effect of over 40% in size
Details: Saos-2 viability, CellTiter-Glo ATP luminescence, 48 h; series mostly up to 46 µM; activity change, negative = cytotoxic: at the top concentration
Text: Drug repurposing or repositioning has been offered as a strategy for drug development in oncology programs. This approach has special potential for childhood cancers and other rare or orphan diseases, where the expected return on new drug development has been a disincentive to pharmaceuticals. […] In this project we exploit the poly-pharmacology of drugs to discover new indications via phenotypic screening of a panel of 19 well-characterized cell lines derived from solid tumors seen in children and adolescents. The goal is to identify approved drugs with previously unrecognized anticancer properties that has the potential to reveal new mechanisms and biological processes involved in carcinogenesis or drug resistance. We employed a titration-based paradigm (quantitative high-throughput screening or qHTS), where all compounds were tested at multiple concentrations for their effect on cell viability. Concentration-response curves (CRCs) were derived directly from the primary screen, and both potency and efficacy values were used to identify compounds with robust bioactivity profiles. We screened the NIH Chemical Genomics Center (NCGC) Pharmaceutical Collection (NPC) and Mechanism Interrogation Plate (MIPE) small molecule collections of approved and investigational compounds against these cell lines; and measured metabolically active cells after 48 hours of compound treatment as a proxy for cell viability. […] Assay Submitter: Nathalia J. Martinez, National Center for Advancing Translational Sciences, National Institutes of Health, Rockville, MD, USA; email: natalia.martinez@nih.gov Shen, M et al. Quantitative high-throughput phenotypic screening of pediatric cancer cell lines identifies multiple opportunities for drug repurposing. Oncotarget 2017 Dec 19;9(4):4758-4772. PMID 29435139.
The cells were obtained from University of North Carolina (UNC), Pediatric Preclinical Testing Program (PPT), and Coriell Institute (CI). qHTS cell viability assay: Cells were assayed in growth media at a density of 500-1,000 cells/well. Five microliters of cells were dispensed into 1,536-well, white, solid-bottom, TC-treated plates (Greiner Bio One) using a multidrop dispenser and incubated at 37 degrees C, 5% CO2, under a humidified atmosphere for 5 hours. Twenty-three nanoliters of compounds and controls (neutral control DMSO or positive control bortezomib at final concentration of 2.3 µM) were subsequently transferred by Kalypsys pintool. For primary screens, the MIPE collection was tested at 11-point dilutions (final concentrations range from 0.78 nM to 46 µM) and the NPC collection at 8-point dilutions (final concentrations range from 0.59 nM to 46 µM). Compounds tested in follow-up screens were assayed at 11-point dilutions. Cells were incubated for 48 hours, followed by addition of 3 µL of CellTiter-Glo (Promega). After a 15 min incubation at room temperature, samples were analyzed for luminescence intensity using a ViewLux High-throughput CCD imager equipped with clear filters.
% is set by controls: 0 for no effect and ±100 for the full control effect; potency is the fitted concentration of half-maximal effect.

Compound	Potency	activity change, negative = cytotoxic
CCn1cc(-c2ccnc3[nH]c(-c4cccc(CN(C)C)c4)cc23)c(-c2ccc(NC(=O)N(C)C)cc2)n1	3720 nM (active)	–
O=C(CCCCCCNC(=O)c1cnc(N(c2ccccc2)c2ccccc2)nc1)NO	11800 nM (active)	–
O=C(O)c1ccc2cc(-c3ccc(O)c(C45CC6CC(CC(C6)C4)C5)c3)ccc2c1	296 nM (active)	–
COc1cc2ncn(-c3cc(OCc4ccccc4C(F)(F)F)c(C(N)=O)s3)c2cc1OC	10500 nM (active)	–
O=C(O)CO.[NH2-].[NH2-].[Pt+2]	–	1.1%
CNC(=O)CN1CCC(Oc2cc3c(Nc4cccc(Cl)c4F)ncnc3cc2OC)CC1	18.7 nM (active)	–
CC(C)(C)NC(=O)[C@H]1CN(Cc2cccnc2)CCN1C[C@@H](O)C[C@@H](Cc1ccccc1)C(=O)N[C@H]1c2ccccc2C[C@H]1O	18700 nM (active)	–
CC(C)CC(=O)Nc1n[nH]c2c1CN(C(=O)C1CCN(C)CC1)C2(C)C	5260 nM (active)	–
O=C(C=Cc1c(C(=O)O)[nH]c2cc(Cl)cc(Cl)c12)Nc1ccccc1	–	2.03%
Nc1cc(C(F)(F)F)c(-c2cc(N3CCOCC3)nc(N3CCOCC3)n2)cn1	1480 nM (active)	–
COc1ccc(F)c(F)c1C(=O)c1cnc(NC2CCN(S(C)(=O)=O)CC2)nc1N	2350 nM (active)	–
CN(C)CCCN=c1c2ccccc2n(C)c2[nH]c(=O)n(C)c(=O)c12	–	-7.26%
Nc1nccc(Oc2ccc(NC(=O)c3c[nH]cc(-c4ccc(F)cc4)c3=O)cc2F)c1Cl	18700 nM (active)	–
Cc1cn(-c2cc(NC(=O)c3ccc(C)c(Nc4nccc(-c5cccnc5)n4)c3)cc(C(F)(F)F)c2)cn1	–	-25.6%
COc1cc2c(Oc3ccc4[nH]c(C)cc4c3F)ncnc2cc1OCCCN1CCCC1	29600 nM (active)	–
CCS(=O)(=O)c1cccc(-c2cc(C(=O)NC3CCN(C)CC3)c(C)c3[nH]c4ncc(C)cc4c23)c1	935 nM (active)	–
COc1ccc(-c2cc3c(C)nc(N)nc3n(C3CCC(OCCO)CC3)c2=O)cn1 (stereo not given)	187 nM (active)	–
C[C@@H]1CN(CC(=O)Nc2ccc3c(c2)Cc2cccc(-c4cc(=O)cc(N5CCOCC5)o4)c2S3)C[C@H](C)O1	10500 nM (active)	–
CC(C)(O)CCc1ccc(OCc2cc(-c3cccc(OC(F)F)c3)c3ncccc3c2)cc1	–	13.7%
Cn1c(CNc2ccc(C(=N)N)cc2)nc2cc(C(=O)N(CCC(=O)O)c3ccccn3)ccc21	–	14.9% [at 16.1 µM]

Compound	Potency	activity change, negative = cytotoxic
COc1c(N2C[C@@H]3CCCN[C@H]3C2)c(F)cc2c(=O)c(C(=O)O)cn(C3CC3)c12	–	88.4%
COc1ccc(CC2SC(=O)NC2=O)cc1C(=O)NCc1ccc(C(F)(F)F)cc1 (stereo not given)	–	-2.87%
Cn1cc(-c2ccncc2)c(-c2ccc(OCc3ccc4ccccc4n3)cc2)n1	11800 nM (active)	–
OCc1ccc(-c2ccc(-c3ccc(CO)s3)o2)s1	–	-0.958%
COc1cc(C(=O)N2CCC(N3CCN(C)CC3)CC2)ccc1Nc1ncc2c(n1)N(C)c1ccccc1C(=O)N2C	10500 nM (active)	–
Nc1ncnc2c1c(-c1cnc3[nH]ccc3c1)nn2C1CCCC1	935 nM (active)	–
COc1cccc(Nc2c(C(N)=O)cnc3c(C)cc(S(=O)(=O)c4cccc(C(=O)N(C)C)c4)cc23)c1	–	25% [at 16.1 µM]
CC1(O)CC(c2nc(-c3ccc4ccc(-c5ccccc5)nc4c3)c3c(N)nccn23)C1 (stereo not given)	935 nM (active)	–
Cn1cncc1[C@@](N)(c1ccc(Cl)cc1)c1ccc2c(c1)c(-c1cccc(Cl)c1)cc(=O)n2C	18700 nM (active)	–
CC1(C)CCC(c2ccc(Cl)cc2)=C(CN2CCN(c3ccc(C(=O)NS(=O)(=O)c4ccc(N[C@H](CCN5CCOCC5)CSc5ccccc5)c(S(=O)(=O)C(F)(F)F)c4)cc3)CC2)C1	4180 nM (active)	–
CCOC(=O)C1=C(C)NC2=C(C(=O)CC(C)(C)C2)C1c1ccc(-c2ccccc2)cc1 (stereo not given)	3320 nM (active)	–
Cc1nc2cnc3ccc(C#Cc4cccnc4)cc3c2n1-c1ccc(C(C)(C)C#N)cc1	235 nM (active)	–
CNC(=O)c1c(F)cccc1Nc1nc(Nc2cc3c(cc2OC)CCN3C(=O)CN(C)C)nc2[nH]ccc12	2090 nM (active)	–
C[C@@H]1COC(Nc2ccc3ncnc(Nc4ccc(OCc5nccs5)c(Cl)c4)c3c2)=N1	29600 nM (active)	–
O=C(NC1CCNCC1)c1[nH]ncc1NC(=O)c1c(Cl)cccc1Cl	1660 nM (active)	–
COC(=O)Nc1nc2ccc(C(=O)c3ccc(F)cc3)cc2[nH]1	526 nM (active)	–
CC=C1NC(=O)[C@H]2CSSCCC=C[C@H](CC(=O)N[C@H](C(C)C)C(=O)N2)OC(=O)[C@H](C(C)C)NC1=O	11.8 nM (active)	–
C#Cc1cccc(Nc2ncnc3cc(OC)c(OCCCCCCC(=O)NO)cc23)c1	209 nM (active)	–
CNC(=O)c1ccccc1Nc1nc(Nc2ccc(N3CCOCC3)cc2OC)ncc1Cl	1180 nM (active)	–
O=C(O)C1(Cc2cccc(Nc3nccs3)n2)CCC(Oc2cccc(Cl)c2F)CC1 (stereo not given)	14800 nM (active)	–
